# From PubChem BioAssay
# Active and inactive are the calls of the source. Unless noted, how the calls were made is not given here.
# Legend:
# [1] = signal quenchers or enhancers, Cy5 substrate/SSB – biochemical, NIH Clinical Collection, E. coli SSB, artefact control for HCV NS3 helicase inhibitor project (AID 743268); details: Cy5-oligo bound E. coli SSB, fluorescence interference
# [2] = tested on: Hepatitis C virus NS3 helicase; assay: blockers of NS3h binding to DNA – biochemical, fluorescence polarization, NIH Clinical Collection, primary screen (AID 743270); details: NS3 helicase binding to Cy5-dT15 DNA, stronger effect = higher value, concentration not given here
# [3] = target: Single-stranded DNA-binding protein (Escherichia coli (strain K12)) (UniProt P0AGE0); assay: SSB-ssDNA binding inhibitors – biochemical, fluorescence polarization, NIH Clinical Collection, counter-screen for HCV NS3 helicase inhibitor project (AID 743271; in the data active means inhibition above about 28%); details: E. coli SSB-DNA binding, stronger effect = higher value, concentration not given here
# [4] = compounds distorting NS3 helicase fluorescence signal – biochemical, NIH Clinical Collection, artefact control for HCV NS3 helicase inhibitor project (AID 743272); details: fluorescence interference counterscreen, HCV NS3 helicase assay; stronger effect = lower value;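 further: HCV NS3 helicase with a Cy5 labelled single stranded DNA probe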
# [5] = tested on: Neuropilin-2 / VEGF-C interaction (human); assay: small molecules blocking Neuropilin-2/VEGF-C interaction – biochemical, microplate binding format, z-score (AID 743281); details: microplate NRP2/VEGF-C binding assay; stronger effect = lower value
# [6] = Wnt pathway potentiators raising nuclear beta-catenin – imaging, WNT3A-conditioned medium, mouse C2C12, NPC library, primary screen (AID 1117326; in the data active means nuclear beta-catenin stimulation mostly above about 4.2%, no sharp cut-off; inactive means mostly below about 10%); details: stronger effect = higher value
# [7] = stimulators of insulin release from INS-1E, primary screen, cell-based, 5 mM glucose, NPC library (AID 1117329;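 active means compound raises insulin release from rat beta cells at 5 mM glucose, no numeric limit stated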); details: rat INS-1E insulin secretion, at 10 µM, stronger effect = higher value
# [8] = growth inhibition of GSK3B-pretreated HCT116 cells – cell-based, CellTiter-Glo, 0.2 to 20 µM (AID 1117336;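 active means compounds lowering colon cancer cell viability after pretreatment blocking the GSK3B kinase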); details: HCT116 viability after GSK3B inhibitor, at 20 µM, stronger effect = higher value
# [9] = inhibition of endothelial tube formation, primary screen, imaging, VEGF stimulated, CD31 staining, tube area, NPC library (AID 1117340;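 active means compound that reduces growth-factor-driven endothelial tube area in a mixed cell culture, no cutoff stated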); details: VEGF-stimulated ADSC/ECFC co-culture, at 10 µM, stronger effect = higher value
# [10] = GLP1 release stimulators, primary, NCI-H716, NPC library (AID 1117341;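 active means compound raises GLP1 secretion from the human gut endocrine cells, with no numeric limit stated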); details: NCI-H716 cells, at 10 µM, stronger effect = higher value
# [11] = HCT116 colon cancer cell growth inhibition, primary screen, CellTiter-Glo luminescence, NPC library (AID 1117342;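 active means compounds that lower survival of HCT116 colon cancer cells in the luminescence readout, no numeric limit stated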); details: at 20 µM (top of the series)
# [12] = reduced SW480 viability measured with CellTiter-Glo, NPC library, primary (AID 1117343;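 active means compounds that lower viability of the colon cancer cells in the luminescence readout, with no numeric limit stated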); details: CellTiter-Glo luminescence; at 20 µM (top of the series)
# [13] = NPC library primary testing for decreased DLD-1 cell viability via CellTiter-Glo (AID 1117346;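 active means compounds that lower survival of DLD-1 colon cancer cells in the luminescence readout, no cutoff given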); details: DLD-1 viability, CellTiter-Glo luminescence; at 20 µM (top of the series)
# [14] = tested on: Hepatitis C virus NS3 helicase; assay: blockers of NS3h binding to ssDNA – biochemical, fluorescence polarization, LOPAC1280 library, primary screen (AID 687035; in the data active means inhibition above about 37%); details: Purified HCV NS3 helicase, Cy5-dT15 ssDNA binding fluorescence polarization; stronger effect = higher value; concentration not given here
# [15] = compounds altering Cy5-DNA-NS3h complex signal – biochemical, LOPAC1280, artefact control for HCV NS3 helicase inhibitor project (AID 687037); details: Cy5-DNA-NS3h complex fluorescence interference counterscreen
Compound,fluorescence ratio [1],inhibition [2],inhibition [3],fluorescence ratio [4],z-score [5],nuclear beta-catenin stimulation ([6]; at 10 µM),"nuclear beta-catenin stimulation ([6]; stimulation, at 2 µM) [%]",insulin secretion stimulation [7],viability decrease [8],tube area decrease [9],GLP1 secretion stimulation [10],inhibition of viability [11],viability decrease (inhibition) [12],viability decrease (inhibition) [13],inhibition [14],fluorescence ratio (interference) [15]
Cc1ncc([N+](=O)[O-])n1CC(O)CCl (stereo not given),0.99 (inactive),5.94% (inactive),0.67% (inactive),0.99 (inactive),-0.43 (inactive),0.8% (inactive),1.1,-1.6% (inactive),-3.65% (inactive),-4.9% (inactive),-0.1% (inactive),0.2% (inactive),-45.6% (inactive),-4.95% (inactive),–,–
C[C@]12C[C@H](O)[C@H]3[C@@H](CCC4=CC(=O)CC[C@@]43C)[C@@H]1CC[C@@H]2C(=O)CO,1.01 (inactive),-1.97% (inactive),1.97% (inactive),0.99 (inactive),–,0% (inactive),-1.4,1.6% (inactive),-24.9% (inactive),9.5% (inactive),0.3% (inactive),-2.93% (inactive),37.4% (inactive),8.6% (inactive),0% (inactive),1 (inactive)
Cc1cnc(NC(=O)C2=C(O)c3ccccc3S(=O)(=O)N2C)s1,–,–,–,–,–,2% (inactive),-0.5,-1% (inactive),-14.6% (inactive),-8.1% (inactive),-2.4% (inactive),19.1% (inactive),23.9% (inactive),4.7% (active),-4% (inactive),1 (inactive)
O=C1CC2(CCCC2)CC(=O)N1CCCCN1CCN(c2ncccn2)CC1,–,-6.82% (inactive),1.05% (inactive),1.03 (inactive),–,0.7% (inactive),2.6,-0.8% (inactive),20.1% (inactive),-1.5% (inactive),1.7% (inactive),39.4% (inactive),20.4% (inactive),1.7% (inactive),0% (inactive),1 (inactive)
O=C(CCNNC(=O)c1ccncc1)NCc1ccccc1,1.01 (inactive),0.66% (inactive),-1.97% (inactive),0.97 (inactive),-0.136 (inactive),-1% (inactive),0.1,-2.7% (inactive),29.1% (inactive),-20.5% (inactive),0.6% (inactive),-8.3% (inactive),81.2% (active),31.8% (inactive),-4% (inactive),1 (inactive)
